Consider 66 compounds from ChEMBL document CHEMBL4513216, “Probing the Open Global Health Chemical Diversity Library for Multistage-Active Starting Points for Next-Generation Antimalarials” (ACS Infect Dis, 2020).

The campaign covered roughly 69,000 compounds. About 8,600 (12%) showed an effect of 50% or more. This is one part of a sample in which strong results are shown more often than they occur.

The subject of the assay is Plasmodium berghei. Description: Screen against P. berghei liver stage (PbLuc), transformed with Luciferase, at 10uM. Type of assay: functional, HepG2. The conditions noted are these: tested at 10 uM.
For `Cc1ccc(N2CC[C@@H]3[C@@H]2CCN3C(=O)Cc2ccccc2)nn1`, the INHIBITION is reported as 69.3%. Take `O=C(CN(Cc1cccs1)c1ccc(F)cc1)NC1CCOCC1`: the INHIBITION was 37.6%.

As for `CN(c1ccc(CNc2c(Cl)cccc2C#N)cc1)S(C)(=O)=O`, the INHIBITION came to 36.9%. As for `CCc1ccc(N2CCC(NS(=O)(=O)N(CC)CC)CC2)cc1`, the INHIBITION was found to be 53.4%. In the case of `Fc1ccc(OC2CCN(Cc3nnc(-c4ccco4)o3)CC2)cc1` it was -53.1%; in that of `CC(C)Nc1nc2c(c(N(C)C)n1)CCN(C(=O)c1cc[nH]n1)CC2`, 50.7%. Consider `Cc1cccnc1CNCC1(O)CCCN(CC2CCCCC2)C1=O` (stereo unspecified), for which the INHIBITION is 15.1%. To `O=C(O)c1ccc(-c2cscn2)cc1` belongs -36.1%. For the compound `Cc1cc(C)n(-c2cncc(N3CCN(C(=O)C(C)C)CC3)n2)n1`, the INHIBITION was 14%. To `Cc1nc(CN(C)C2CCCN(c3cccnn3)C2)nc2ccccc12` (stereo unspecified) belongs 47%; to `CN1CC(c2ccccc2)CC2(CCN(C(=O)c3ccccc3)CC2)C1` (stereo unspecified), 49.4%; to `Fc1cccc(N2CCCC3(CN(Cc4ccco4)CCO3)C2)c1` (stereo unspecified), 80%. For `CC1(C(=O)N2CCN(C3CCCC3)CC2)CNCCO1` (stereo unspecified), the INHIBITION is -21.4%. Take `O=C(NC1CCC1)c1c2c(N3CCCC3)ncnc2n2ccccc12`: the INHIBITION was found to be 46.2%. To `O=C(NC1CC1)[C@@H]1CN(Cc2ccc3c(c2)OCO3)C[C@H]2OCC[C@H]21` belongs 13.7%; to `CS(=O)(=O)c1cc(Cl)cnc1C1CCN(C(=O)C2CCOCC2)CC1`, 24.8535%; to `CN(C)S(=O)(=O)c1ccc(-c2nc(C#N)c(NC3CCCCC3)o2)o1`, 19.8%. In the case of `CCc1nc2ccccc2n1C(CC)C(=O)N(C)CCc1noc(C)n1` (stereo unspecified), the INHIBITION came to -4.12%. In the case of `COCCN1C(=O)C[C@H]2[C@H]1CCN2Cc1ccccc1` it was 54.4%; in that of `Cc1ccc(Oc2ncccc2C(=O)N(C)CCCN(C)C)c(C)c1`, 13.5%; in that of `Cn1cnc2c1C(COCc1ccccc1)N(Cc1cccnc1)CC2` (stereo unspecified), 8.85%. `Cn1nc(C(=O)N2CCCCC2c2nc3cc(F)ccc3[nH]2)ccc1=O` (stereo unspecified): the INHIBITION was 11.8%. Consider `c1ccc(-c2cc(CNCCN3CCCC3)c3nnnn3c2)cc1`, for which the INHIBITION is on record as -5.71%. To `CN1CC[C@]2(CN(Cc3cccs3)C[C@H]2c2ccccc2)C1=O` belongs 24.9%; to `Cc1nc(COC[C@H]2CCC[C@]23CN(CC2CC2)CCO3)cs1`, 54.4%. `c1coc(CN2CC[C@@H]3O[C@@H](COCC4CCOCC4)CC[C@@H]32)c1`: the INHIBITION came to -30%. For the compound `CN1CCOC(CNCc2coc(-c3ccccc3Cl)n2)C1` (stereo unspecified), the INHIBITION is 16.8%. In the case of `Cc1nc(C)n(CC2CCCN(CCc3ccncc3)C2)n1` (stereo unspecified) it was 24%; in that of `c1ccc(C[C@H]2CN(Cc3nccs3)CC[C@H]2OCC2CC2)cc1`, 50%; in that of `CC(C)NC(=O)NCc1nnc2n1C(C(=O)N(C)C)CC2` (stereo unspecified), 9.32%. Consider `Cc1cnccc1CN(C)C(=O)c1cccc(CCC(C)(C)O)c1`, for which the INHIBITION is reported as -2.39%. For `CN(C)CC(=O)N1CC2(CCN(S(=O)(=O)c3ccccc3)C2)C1`, the INHIBITION was -25.8%. `CC(C)N1CCCN(c2nc(-c3cccnc3)nc3c2cnn3C)CC1`: the INHIBITION was determined as 86.6%.

Consider `CCC(Cn1ccc2[nH]c(=O)c(C#N)cc2c1=O)OC` (stereo unspecified), for which the INHIBITION was found to be 3.82%. In the case of `CN(C)C(=O)C1CN(Cc2ccsc2)CCN(S(C)(=O)=O)C1` (stereo unspecified) it was 20.8%; in that of `Cc1ccccc1CNC(=O)Cn1ncc2c1c(C)nn2C`, 21.7%.

For `Cc1cnc(C2CCCN(C(=O)c3c[nH]c(=O)[nH]c3=O)C2)s1` (stereo unspecified), the INHIBITION was 38.2%. For `Cc1cnn(CC2CCCCN2C(=O)c2ccc3c(c2)nnn3C)c1` (stereo unspecified), the INHIBITION worked out at -17.8%.

On to `CN(Cc1nc(C(F)(F)F)cs1)C(=O)CCc1cccnc1`, for which the INHIBITION worked out at -7.53%. As for `Fc1ccc(-c2nnc(CN3CCn4c(nnc4C4CC4)C3)o2)cc1`, the INHIBITION came out at 0.0932%. `Cc1cccc2ncn(C(C)Cn3cccn3)c(=O)c12` (stereo unspecified): the INHIBITION turned out to be 31.7%. Consider `O=C(C[C@@H]1COC[C@H]2CN(CC3CC3)C[C@@H]12)N1CCCCO1`, for which the INHIBITION was 16.9%. Take `COc1cccc(CNCCNS(=O)(=O)Cc2ccccc2)c1`: the INHIBITION is recorded as 30.2%. For the compound `CSCC(=O)N(C)Cc1cnn(-c2ccc(F)cc2)c1`, the INHIBITION is 13%. To `CS(=O)(=O)N1CCN(Cc2cccs2)CC(C(N)=O)C1` (stereo unspecified) belongs 8.72%. As to `CCN1CC2(CC1=O)CN(C(=O)c1ccoc1)CCN(C(=O)N(C)C)C2` (stereo unspecified), the INHIBITION was found to be 20.9%. To `CCc1[nH]c2c(CNC(=O)C3CCS(=O)(=O)CC3)cc(C)cc2c1C` belongs 48.5%; to `O=C(c1cnccn1)N1C[C@@H]2[C@@H](C1)OCC(=O)N2CC1CCCC1`, 91.9%; to `CCC[C@H]1CN(CCS(C)(=O)=O)C[C@@H]1NC(=O)c1cc[nH]n1`, 13%. Regarding `O=C([C@@H]1C[C@@H]2CCN(C3CCOCC3)C[C@H]2O1)N1CCCC1`, the INHIBITION was -9.26%. In the case of `O=C(C1CC=CC1)N1CC[C@@H]2O[C@H](COCC3CCOCC3)CC[C@@H]21` it was 21.6%; in that of `CCC1(CC)C(=O)NC(=O)N/C1=N/c1cccc(OC)c1`, 58.2%; in that of `O=C(NC1CCC1)[C@H]1C[C@H]2CN(CC3CC3)C[C@@H]1O2`, 65.3%.

Take `O=C(NS(=O)(=O)c1ccccc1)c1ccccc1F`: the INHIBITION came out at 14.8%. Consider `O=C(O)c1nnn(-c2ccc(OC(F)(F)F)cc2)c1-c1ccncc1`, for which the INHIBITION is -22.1%. In the case of `CN1CCN(c2ncccc2CNc2ncccc2C#N)CC1`, the INHIBITION is on record as -29.4%. In the case of `CC(C)c1cc(=O)[nH]c(-c2ccccc2CN2CCCCCC2)n1`, the INHIBITION was 23.1%.

Turning to `CNC(=O)CCC(=O)N1CCOC(c2ccc3cc(OC)ccc3c2)C1` (stereo unspecified), the INHIBITION stood at 78.15%. For `CCNC(=O)C1CCCN(c2ccc(C#N)cc2C(F)(F)F)C1` (stereo unspecified), the INHIBITION came to 26.3%. Turning to `COC(=O)CCc1c(C)nc2cc(O)nn2c1C`, the INHIBITION came out at 53.5%. As to `CCc1ccc(C(=O)NC[C@H]2CCCN2C(=O)c2ccc(CC)o2)o1`, the INHIBITION is recorded as -3.68%.

Consider `CCOC(=O)N1CCN(C(=O)c2sc(-c3ccccc3F)nc2C)CC1`, for which the INHIBITION came to 39.9%. For `CNC(=O)CN1CCOCC2(CCCN(CCc3ccccc3)C2)C1` (stereo unspecified), the INHIBITION is 43.2%. Consider `Cc1cc2n(n1)CC(CNCc1ccc(N3CCOCC3)nc1)CN2` (stereo unspecified), for which the INHIBITION worked out at -2.143%. In the case of `CN(C)C(=O)[C@@H]1CCO[C@@H]2CCN(CCOCc3ccccc3)C[C@H]21` it was 43.1%; in that of `CCN(CC(=O)N(C)C)C(=O)c1ccc(-c2nc(C)cs2)cc1`, 30.9%.
